IL-1B inflam inh: qHTS for Inhibitors of Inflammasome Signaling: IL-1-beta AlphaLISA Primary Screen; 360,000 tested, 4.7% active; activity change, % at 57.5 µM; THP-1 LPS/ATP IL-1B secretion, AlphaLISA, 16 h; hits give low values; in the data active = activity change below about -50%; inconclusive = mostly about -30% to -49%
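THP-1 cells pretreated 1 hr with compounds (up to 57.5 uM final), then stimulated with LPS (250 ng/mL final) plus ATP (1.25 mM final); secreted IL-1B measured by AlphaLISA after 16 hr, decreased signal indicating inhibition.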
DT40 TDP1 CPT: qHTS for Inhibitors of human tyrosyl-DNA phosphodiesterase 1 (TDP1): qHTS in cells in presence of CPT; chicken DT40 Tdp1-/-;hTDP1 cells + 20 nM CPT, ATP luminescence, 48 h; 420,000 tested, 12% active; Potency, µM (series often up to 46.2 µM), for inactives: at the highest dose activity change, negative = growth inhibition, actives largely listed as inhibitors; note: potency is the fitted concentration of half-maximal effect; nearly all actives have a fitted effect of over 55% in size
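Cell growth measured by CellTiter-Glo luminescence after a minimum 48 h, 37 C compound exposure with 20 nM CPT in Tdp1-knockout DT40 cells stably expressing hTDP1, seeded 400/well; qHTS titration format.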
HT1080-NT tox: qHTS for induction of synthetic lethality in tumor cells producing 2HG: qHTS for the HT-1080-NT fibrosarcoma cell line; 360,000 tested, 1.6% active; HT-1080-NT fibrosarcoma viability, CellTiter-Glo ATP luminescence, 48 h; Potency, µM (doses to about 46.1 µM), inactives show top-dose activity, negative = less viability, usual class: cytotoxic;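 note: NT is the 2HG producing partner of a matched IDH1 knockdown line; potency is the fitted concentration of half-maximal effect; 0% = DMSO-treated cells and -100% = media-only wells without cells; nearly all actives have a fitted effect of over 55% in size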
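HT-1080-NT; 750 cells/well; 5% FBS RPMI; 48 h compound, 37 degrees C; CellTiter-Glo luminescence; curve fitting and curve-class assignment.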
DT40 TDP1 no CPT: qHTS for Inhibitors of human tyrosyl-DNA phosphodiesterase 1 (TDP1): qHTS in cells in absence of CPT; AID 686978, 2013; Potency, µM (titrated, usually from 46.2 µM), without a hit: at the highest dose activity change, negative = growth inhibition, usual class: inhibitors; DT40 Tdp1-/- hTDP1 cells, no CPT, ATP luminescence, 48 h; 420,000 tested, 15% active; note: potency is the fitted concentration of half-maximal effect; nearly all actives have a fitted effect of over 55% in size
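Chicken DT40 Tdp1-/- cells complemented with human TDP1, screened without camptothecin (DMSO vehicle only), 400 cells/well. Compounds pin-transferred, cells incubated at 37 °C for at least 48 hr. Growth read as ATP-dependent luminescence (CellTiter-Glo, 30 min at RT).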
HT1080 IDH1KD tx: qHTS for induction of synthetic lethality in tumor cells producing 2HG: qHTS for the HT-1080-IDH1KD cell line; HT-1080 IDH1 knockdown viability, ATP luminescence, 48 h; Potency, µM (highest dose often 46.1 µM), inactives show top-dose activity, negative = toxicity, hits mostly cytotoxic; 360,000 tested, 2% active;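 note: potency is the fitted concentration of half-maximal effect; 0% = DMSO wells and -100% = cell-free medium wells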
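Luminescent ATP read-out (CellTiter-Glo, 10 min at room temperature) after 48 h compound exposure at 37 °C gave viability of IDH1-knockdown HT-1080 cells. Activity was normalised to DMSO and cell-free wells, then fitted as concentration-response curves.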
Active calls of the source: *; ? = inconclusive; . = not tested or not shown; [ ] = dose if it differs, or a comment. An excerpt weighted towards active compounds, which were near 19% of everything screened. Unless noted, calls come from the whole dose curve; as a rule, active = well fitted curve in the direction sought with a large enough effect; inconclusive = small, poorly fitted or top-dose-only effect, or another doubt; inactive = no such curve, though single readings can be large; an effect the other way counts as inactive or inconclusive. Unless noted, % is set by controls: 0 for no effect and ±100 for the full control effect.

SMILES	IL-1B inflam inh	DT40 TDP1 CPT	HT1080-NT tox	DT40 TDP1 no CPT	HT1080 IDH1KD tx
CC12CCC(=O)N1C(C(=O)NCCN1C(=O)S/C(=C\c3ccc(F)cc3)C1=O)CS2 (stereo not drawn)	-62.6*	?	1.5%	?	2.4%
Cc1ccc(-c2nc3c(cnn3-c3ccccc3)c(=O)n2-c2cccc(Cl)c2)cc1	.	23.1µM*	.	13µM*	.
CS(=O)(=O)c1nc(-c2ccccc2)c(-c2ccccc2)[nH]1	-12.4	1.1%	10.8%	-11.8%	12.9%
COC(=O)c1ccccc1NC(=O)CNC(=O)c1ccco1	-9.6	8.7%	19.6%	9.9%	5.0%[9.24 µM]
COc1ccc(OC)c(NC(=O)COC(=O)CCc2ccc(S(=O)(=O)N3CCOCC3)cc2)c1	0.8	0.7%	0.0%	-1.4%	11.3%
O=C(CSc1nc2c([nH]c3ccccc32)c(=O)n1-c1ccc(F)cc1)N1CCc2ccccc21	.	0.3%	.	?	.
Cc1ccccc1CN1C(=O)c2ccccc2C1c1nnnn1Cc1ccccc1 (stereo not drawn)	0.0	-1.1%	3.6%	-18.2%	9.1%
O=C1Nc2ccccc2N(C(=O)c2ccc(-c3ccccc3)cc2)C1c1nc2ccccc2[nH]1 (stereo not drawn)	20.7	?	?	20.6µM*	16.4µM*
O=C1c2[nH]nc(-c3ccccc3)c2C(c2ccccc2)N1c1cccc(C(F)(F)F)c1 (stereo not drawn)	.	11.6µM*	.	16.4µM*	.
COc1ccc(COC(=O)c2cccc(S(=O)(=O)N3CCN(C(C)=O)CC3)c2)cc1F	-0.6	?	-27.4%	?	-8.6%
O=C(NCC1(N2CCCCC2)CCCCC1)c1cccc(S(=O)(=O)Nc2ccc(F)cc2)c1	-9.2	?	-1.6%	?	-8.0%
Cc1nc2ccccn2c1-c1ccnc(=S)[nH]1	0.4	5.8µM*	-7.7%	23.1µM*	-7.5%
CCc1nc(N2CCC3(CC2)OCCO3)c2nnn(Cc3ccccc3)c2n1	?	-14.7%	-0.6%	?	-1.4%
COc1ccc(N2CCN(C(=O)c3cccnc3)CC2)c([N+](=O)[O-])c1	24.7	23.6%	-0.4%	-8.9%	-0.6%
O=C(CSc1nc2ccccc2c2nc(-c3ccccc3)nn12)Nc1ccc(F)cc1	.	?	.	14.6µM*	.
Cc1cc2n(n1)CCC(=O)N2Cc1ccc(C(=O)Nc2cccc(C(F)(F)F)c2)cc1	.	14.6µM*	.	14.6µM*	.
Clc1cccc(Cl)c1CNCCCSc1ncccn1	-14.0	-7.6%	-0.6%	?	-2.3%
O=C(C1CCCN(S(=O)(=O)c2cccc3nsnc23)C1)N1CC=C(c2ccccc2)CC1 (stereo not drawn)	-54.8*	13µM*	-12.0%	10.3µM*	?
CC(C)(CN1CCNCC1)NS(=O)(=O)c1ccc(Cl)cc1	0.0	23.1µM*	-3.5%[9.24 µM]	?	?
O=c1[nH]c2cc(Cl)ccc2n1-c1ccccc1	7.6	-5.9%	-8.8%	-7.6%	-5.6%
COc1ccc2cc3cc(C(=O)NCc4cccs4)oc3nc2c1	-54.1*	-24.0%	?	?	?
O=C1NN=C2CCCCCCCCCCC12 (stereo not drawn)	25.6	-22.9%	3.8%	-28.3%	-1.1%
COC(=O)c1cc(CNC(=O)c2ccccc2OC)cc(NC(=O)c2ccccc2F)c1	.	20.6µM*	.	16.4µM*	.
Cc1cc(NC(=O)c2ccc(-c3ccccc3F)o2)no1	-6.9	?	16.2%	18.4µM*	15.8%
COc1ccc(N(C(=O)c2cccc(C)c2)S(=O)(=O)c2ccc(Cl)cc2)cc1	.	18.4µM*	.	?	.

Screening results from PubChem.
